Structures are written as SMILES. Records with an inconclusive call do not appear. Where a call stands in place of a potency, no number is given. Unmarked numbers belong to inactive results. The source made the active and inactive calls. Calls follow the shape of the dose curve; as a rule, active = well fitted inhibition curve with a large enough effect; inconclusive = small, poorly fitted or top-dose-only effect; inactive = no such curve, though single readings can be large or run the other way.

Our source for the Potency, outcome and activity change, negative = inhibition values is PubChem BioAssay (NCATS).
Potency is read from the fitted curve at half-maximal effect.

The assay relates to Zika virus NS2B-NS3 protease (linked construct). The experiment in a line: Primary screen NINDS Rhodamine qHTS for Zika virus inhibitors (AID 1347160). Also: nearly all actives have a fitted effect of over 55% in size. Particulars: purified NS2B-NS3 protease, Rhodamine110 substrate fluorescence; series mostly up to 57.1 µM. The gist of the method:
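Rhodamine110-peptide cleavage (1.5 µM substrate) by 25 nM linked NS2B-NS3 enzyme at pH 8.0 (Tris, Tween 20), after 15 min RT preincubation with compounds; 15-min fluorescence change normalized to controls and Hill-fitted.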
A general note: In qHTS, concentration-response curves come from the screen itself.
Regarding `COc1nccc(-c2c(-c3ccc(F)cc3)ncn2C2CCNCC2)n1`, the Potency entry is “inactive”.
Still for that read-out and setting: the value for `CC[C@H](CC#N)OC(=O)N[C@@H](C)c1cccc(NC(=O)Nc2ccc(-c3cnco3)c(OC)c2)c1` was “inactive”; that for `CCCCC(F)(F)[C@@]1(O)CC[C@H]2[C@H](CC(=O)[C@@H]2CCCCCCC(=O)O)O1` was “inactive”.
The same measure, in the same setting: the value for `Clc1ccc(C2(c3ccc(-c4cn[nH]c4)cc3)CCNCC2)cc1` was “inactive”; that for `CCN1CCN(c2ccc(Nc3cc(N(C)C(=O)Nc4c(Cl)c(OC)cc(OC)c4Cl)ncn3)cc2)CC1` was “inactive”.
Still for that read-out and setting: the value for `Cc1ccccc1-n1c(Cn2nc(-c3cccc(O)c3)c3c(N)ncnc32)nc2cccc(C)c2c1=O` was “inactive”.
On to `CN1CCc2c(n(Cc3ccc(C(=O)NO)cc3)c3ccccc23)C1`, for which the Potency result is “inactive”.
On the same count and under the same terms, the value for `N#Cc1ccc(Oc2ccc3c(c2)COB3O)cc1` was “inactive”; that for `CCN1CCC(n2cc(CNc3cc(Cl)c4ncc(C#N)c(Nc5ccc(F)c(Cl)c5)c4c3)nn2)CC1` was “inactive”; that for `O=C(CCCN1CCN(c2ccc(F)cc2)CC1)NC1c2ccccc2CSc2ccccc21` (configuration not stated) was “inactive”.
On to `CN[C@@H](C)[C@H]1[C@H](O)C[C@@]2(C)[C@@H]3CC[C@H]4C(C)(C)[C@@H](NC)CC[C@@]45C[C@@]35CC[C@]12C`, for which the outcome is “inactive [at 10.7 µM]”.
`O=C(O)CCNc1cc(N2CCc3ccccc3CC2)nc(-c2ccccn2)n1`: the activity change, negative = inhibition was -4.33% [at 10.7 µM].
For the molecule `O=S(=O)(O)c1ccc2cc(N=Nc3cc(S(=O)(=O)O)c4cccnc4c3O)ccc2c1`, the Potency was 1.26 µM (active).
Same read-out and setting: to `NS(=O)(=O)c1cc(Cl)c(Cl)c(S(N)(=O)=O)c1` belongs “inactive”.
In the case of `Fc1ccc(CNc2ncnc3ccc(F)cc23)cc1`, the Potency result is “inactive”.
On the same count and under the same terms, to `C[C@H](c1ccc(F)cc1CCCC(=O)O)N(c1cc(F)ccc1F)S(=O)(=O)c1ccc(Cl)cc1` belongs 14.1 µM (active).
Regarding `C[C@@H]1CCO[C@H]2Cn3cc(C(=O)NCc4ccc(F)cc4F)c(=O)c(O)c3C(=O)N12`, the Potency entry is “inactive”.
On to `Cc1cc2c(cc1C1(c3ccc(C(=O)O)cn3)CC1)C(C)(C)CCC2(C)C`, for which the Potency is 14.1 µM (active).
Still for that read-out and setting: the value for `CNC(=O)c1c(-c2ccc(F)cc2)oc2cc(N(CCO)S(C)(=O)=O)c(C3CC3)cc12` was “inactive”.
Same read-out and setting: the value for `CC1(COc2ccc3c(c2)ncn3-c2ccc3cccc(N4CCC(N)CC4)c3n2)COC1` was “inactive”; that for `N#CC1(c2cccc(C(=O)Nc3cc(Oc4ccc5nc(NC(=O)C6CC6)sc5n4)ccc3F)c2Cl)CC1` was “inactive”; that for `c1cc(OCCN2CCCCC2)cc(-c2n[nH]c3ccc(-c4ncn[nH]4)cc23)c1` was “inactive”.
With `Cc1csc(-c2nnc(Nc3ccc(Oc4ncccc4-c4ccnc(N)n4)cc3)c3ccccc23)c1`, the Potency result was “inactive”.
The same measure, in the same setting: the value for `COc1ccc(CCC(=O)Nc2nc3ccc(Cl)cc3s2)cc1OC` was “inactive”; that for `CC(C)(O)CC(=O)NCCn1ccc2ncnc(Nc3ccc(Oc4cccc(C(F)(F)F)c4)c(Cl)c3)c21` was “inactive”; that for `Cc1cc(C(C)Nc2ccccc2)c2nc(N3CCOCC3)cc(=O)n2c1` (configuration not stated) was “inactive”.
On the same count and under the same terms, the value for `O=C1NC(=O)C(c2cnc3ccccn23)=C1c1cn2c3c(cccc13)CN(C(=O)N1CCOCC1)CC2` was “inactive”.
